Results taken from ChEMBL document CHEMBL4513216, “Probing the Open Global Health Chemical Diversity Library for Multistage-Active Starting Points for Next-Generation Antimalarials” (ACS Infect Dis, 2020).
Among all 65,000 compounds or so, about 2,100 (3.2%) showed an effect of 50% or more. The median lay at about -52%. For the sample, strong results were picked, then their nearest neighbours and some compounds at random.

System: Plasmodium falciparum
Assay: Screen against P. falciparum Asexual Blood Stage (ABS), at 5uM
Assay type: functional, Dd2
Conditions: tested at 5 uM

SMILES	INHIBITION
CN(C)CCN(C)C(=O)Cn1cccc2cc(-c3ccc(F)cc3)nc1-2	86.8%
COCCN1C[C@H]2CCC[C@@H](CNc3ncccn3)[C@H]2C1	23.6%
CN1CCN(C(=O)c2cn(Cc3ccccc3)c3ncccc23)CC1	-70.4%
COc1cc2nc(NCc3scnc3C)nc(N)c2cc1OC	89.8%
O=C(Cc1ccccc1F)N1CCN(Cc2noc(C3CC3)n2)CC1	-69%
CN1CCN([C@@H]2CN(C(=O)Cc3ccsc3)[C@@H]3CCCO[C@H]23)CC1	-66.9%
CN1CC[C@H](N(Cc2ccccc2)Cc2ccccc2)C[C@H](O)C1	72.1%
CCN1CCC(c2cncc(N(C)C)n2)CC1	-163%
CNC1CCN(C2CCN(c3ccc(-c4ccco4)cc3)CC2)CC1	86.4%
O=C(Cc1cccnc1)N1C[C@@H]2CC[C@H]1CN(Cc1ccc(F)cc1)C2	-13.8%
c1cncc(CN2CCCC3(COCCN(c4nccs4)C3)C2)c1 (stereo unspecified)	10.9%
Cc1nccc([C@@H]2C[C@@H]3CCN(Cc4ccco4)C[C@H]3O2)n1	-17.2%
CN(C)Cc1cc(C2CCCCN2S(=O)(=O)c2cccc(Cl)c2)nn1C (stereo unspecified)	78.8%
Cc1nc(CC(=O)N(CCN2CCOCC2)Cc2ccco2)c(C)s1	-135%
c1cncc(CN2CCN3C[C@H](Oc4cncnc4)C[C@H]3C2)c1	-155%
COc1ccccc1CC(=O)N(CCN1CCOCC1)Cc1ccco1	-29.3%
O=C1CSC(c2ccc3c(c2)OCO3)c2cnn(C3CCCCC3)c2N1 (stereo unspecified)	-33%
Cc1ccc(N2CC[C@@H]3CN(Cc4cccc(C)n4)C[C@@H]3C2)nn1	-27.5%
COCCN1CC=C(c2cccc(OC)c2)CC1	13.9%
O=C1N(Cc2cccnc2)C[C@H]2CN(C3CCOCC3)CCN12	-55.6%
Cc1cc(N2CCN3CCCCC3C2)n2nc(C)c(C)c2n1 (stereo unspecified)	-76.1%
O=C(NCCCOCC1CC1)Nc1ccc(-n2cncn2)c(F)c1	88.3%

SMILES	INHIBITION
O=C1NCc2ccccc2CC12CCN(Cc1ccncc1Cl)C2 (stereo unspecified)	-32%
O=C(c1ccnc(-n2cnnc2)c1)N1CCCC2(CCNC2)C1 (stereo unspecified)	-120%
NCC1(c2cccc(Br)c2)CCOCC1	79.5%
CC(NCC1CCN(CCO)CC1)c1ccc(OC(F)(F)F)cc1 (stereo unspecified)	93.8%
CO[C@H]1CCN(Cc2cccc(C)n2)[C@@H]2CN(Cc3cccnc3)C[C@H]12	70.4%
CC(C)(C)c1cn(C[C@H]2CC3CCN2C[C@@H]3C(=O)NC2CC2)nn1 (stereo partly specified)	-148%
CCNC(=O)NC[C@H]1C[C@@H]2CCN1C[C@@H]2c1cc(-c2cccs2)nn1C	-58.2%
CCOC(=O)N1CC2(CCNCC2)c2cc(Cl)ccc21	78%
COCC1COCCC12CCN(C(=O)Cc1cccc(OC)c1)CC2 (stereo unspecified)	-3.52%
O=C(CC1[C@H]2CN(Cc3ccncc3)C[C@@H]12)N1CCCC1 (stereo partly specified)	-109%
Cc1csc(C2(NCC(O)COC(C)C)CCCC2)n1 (stereo unspecified)	-14.1%
O=C(Cc1cccnc1)N1CCC2(CC1)CCN(C1CCOC1)C2 (stereo unspecified)	-58.9%
O=C(c1cc(-n2cccc2)ccc1Cl)N1CCC2(CC1)OCCO2	-6.62%
Cc1cccc(CN2C(=O)C[C@H]3[C@@H]2CCN3Cc2cccs2)n1	-76.6%
O=C1CO[C@@H]2CN(Cc3cccnc3)C[C@H]2N1Cc1ccncc1	-6.5%
CCCS(=O)(=O)N1CCc2c(COCC)cncc2C1	-24.8%
CN1CCC2(CC1)C(=O)N(C)c1ccc(F)cc12	-95.4%
CC(C)(C)c1cn2c(n1)C(CNCc1cnn3ccccc13)CCC2 (stereo unspecified)	80%
CC(C)=CCN1C[C@@H]2CC[C@H]1CN(C(=O)CSc1ccncc1)C2	-26.7%
COCCN(C)C(C)Cc1ccccc1OC (stereo unspecified)	23.6%
CC(C)(C)n1cc(C2=CCN(CCN3CCCCCC3)CC2)cn1	71.5%
CC(C)c1ccc(CN2CCC3(CCCN(c4nncs4)C3)C2)cc1 (stereo unspecified)	73.6%

SMILES	INHIBITION
Cc1cnn(CCNCc2csc(-c3ccsc3)n2)c1	72.3%
Cc1nc(-c2cc(Cl)c3c(c2)CC(CN)O3)c[nH]1 (stereo unspecified)	83.7%
CN1CCC(c2cncc(Cl)n2)CC1	-28.5%
Fc1cccc(Nc2nc(N3CCCC3)nc3c2CNCC3)c1	84.3%
CN1CCCC(c2cccc(-c3cccc(C(F)(F)F)c3)n2)C1 (stereo unspecified)	73.7%
O=C(CCc1ccccc1)N1C[C@H]2CCN[C@H]2C1	-6.16%
c1ccc(O[C@@H]2CC[C@H]3[C@H]2OCCN3Cc2ccsc2)nc1	-77.6%
CN(C)C[C@@H]1C[C@@H]2CN(c3ncc(F)cn3)CC[C@@H]2N1C	12.3%
Cc1noc(C)c1CNCc1ccccc1N(C)C1CCN(C)CC1	73.6%
CN1CCCN(C(=O)c2ccnn2-c2ccc3ccccn23)CC1	70.8%
COc1ncccc1CN1C[C@H]2CCN(C(C)C)C[C@H]2C1	9.06%
Cc1ccc(CN2CC3(CCN(C(=O)c4cccnc4)C3)C2)o1	-143%
CN(C)[C@@H]1CCN(C(=O)Cc2ccc(F)cc2)[C@H]1Cc1ccncc1	5.44%
Cc1ncc(CNCCO)c2cc(C(=O)c3ccc(Br)cc3)oc12	89.3%
Cc1ccc(CNCc2cccc3cn[nH]c23)c(OC2CCOC2)c1 (stereo unspecified)	78.7%
COc1cc(CNCC(O)c2ccc(F)cc2F)cc2c1OCO2 (stereo unspecified)	85.5%
N#Cc1ccc(C(=O)NS(=O)(=O)c2ccc(C#N)c(Cl)c2)cc1	-1%
Cc1cc(-n2cccn2)ccc1CN1CCOCC(CN(C)C)C1 (stereo unspecified)	73%
O=C([C@@H]1CC[C@@H]2[C@@H](CCN2Cc2ccncc2)O1)N1CCCCO1	-84.8%
O=C1[C@H]2CN(Cc3ccoc3)C[C@@H]2CCN1Cc1cccnc1	-121%
NCC1CCCN(c2nc(-c3ccccc3)nc3c2CCNCC3)C1 (stereo unspecified)	85.9%
Cc1ccc(CN2CCN(C)c3ncccc3C2)o1	-75.5%

SMILES	INHIBITION
Cc1cccc(N2CCN(C(=O)CCc3c(C)noc3Cl)CC2)c1	86.3%
Cc1nocc1C(=O)N1CCOC2(COCCN(CC3CC3)C2)C1 (stereo unspecified)	-103%
Cc1ccc(N2CCO[C@H]3CN(Cc4ccc(F)cc4)C[C@H]32)nn1	-3.71%
O=C([C@H]1C[C@H]2OCC[C@H]2N(Cc2ccccn2)C1)N1CCCCO1	-88.5%
Cc1cc(C)c(CNc2ncnc3ccccc23)c(=O)[nH]1	14.5%
NCC1(c2cccc(C(F)(F)F)c2)CC1	-97.7%
CC(C)CN1C(=O)CO[C@@H]2CNC[C@H]21	-4.26%
Cc1nc(N2C[C@H]3CC[C@@H](C2)N3)nc2cc(S(C)(=O)=O)ccc12	-46.7%
Cc1ccc(CC(=O)N2CCN(CC(C)O)CC2)cn1 (stereo unspecified)	-89.8%
c1ccc(CN2C[C@@H]3COC[C@]3(COCC3CCOCC3)C2)nc1	-61.3%
C/C(=C\c1ccco1)CN(C)C(C)Cc1cc(C)ccn1 (stereo unspecified)	-0.191%
O=C(C1CC2(CCNCC2)CN1)N1CCN(c2cccc(Cl)c2Cl)CC1 (stereo unspecified)	79.2%
CCc1ccc(-c2cc(C(F)(F)F)nc(N3CCC(N)CC3)n2)cc1	82.4%
O=C1[C@H]2CN(C3CCOCC3)C[C@H]2CN1Cc1cccnc1	-28.2%
CCCN(C)CC1CCN(c2ccc(Br)c(C)n2)C1 (stereo unspecified)	73.7%
c1ccc(CN2CC[C@H]3[C@H]2CCN3c2ncccn2)nc1	-84.3%
Cc1noc(C)c1CC(=O)N1CCN(Cc2cscn2)CC1	-151%
CCCN1CCCC(O)(c2nc(C)c(COc3ccccc3)s2)CC1 (stereo unspecified)	83.2%
CC(C)(C)c1nccc(C2(c3ccccc3Cl)CCNCC2)n1	76.1%
CCc1cc(CN(Cc2cccnc2)C2CN3CCC2CC3)on1 (stereo unspecified)	3.06%
Cc1cccc(CN2C[C@H](NS(C)(=O)=O)[C@@H]3OCCC[C@@H]32)n1	-121%
O=C1N(Cc2cccc(Cl)c2)CCC12CCCNC2 (stereo unspecified)	80.7%

SMILES	INHIBITION
O=C(c1ccc(C2CCCN2)s1)N1CCN2CCC1CC2 (stereo unspecified)	-75.7%
Cc1nc(NCC2CC2)nc2c1COCC21CCNC1 (stereo unspecified)	-88.5%
CC(N)Cc1ccccc1Sc1ccccc1 (stereo unspecified)	78.3%
NCC1Cc2cc(Cl)cc(-c3cncc(C(=O)N4CCCCC4)n3)c2O1 (stereo unspecified)	76%
c1cncc(O[C@H]2CC[C@H]3[C@H]2OCCN3C2CCC2)c1	-27.2%
CCc1c(C)[nH]c(C2(N)CCCCC2)nc1=O	-26.9%
c1cnc(N2C[C@H]3CC[C@@H](C2)N(Cc2ccsc2)C3)nc1	-21%
CCOC(=O)CN1C[C@@H]2OCCN(c3ncc(F)cn3)[C@@H]2C1	-17.5%
CCC(CC)C(=O)N1CCOC2(CNC2)C1	-94.6%
CN1CC2(CCNCC2)CC1C(=O)NCCCNc1cccnc1 (stereo unspecified)	-62%
O=C1[C@H]2CN(Cc3nccs3)C[C@H]2CN1c1cncnc1	-64.4%
Cc1cccc(CN2CCC3(CCCN(CC(=O)N(C)C)C3)C2)n1 (stereo unspecified)	-47.6%
COc1ccc(OC)c(C2SCC(=O)Nc3n[nH]cc32)c1 (stereo unspecified)	-130%
CCCOc1ccccc1C(N)CC(C)C (stereo unspecified)	75.1%
CSCc1cc(F)ccc1CNCc1cccc(O)c1	72.6%
CN(C)C(=O)CN1CC[C@@H]2O[C@@H](COCc3cccnc3)CC[C@@H]21	-71.1%
COCCN1CCN(S(=O)(=O)C2CC2)Cc2cccnc21	-40.8%
O=C(c1cn(Cc2ccccc2)c2ncccc12)N1CCCCC1	-11.9%
